# Data reported in PubChem BioAssay.
# Active and inactive are the calls of the source.
# Key:
# [1] = binders of probe aFSTL3 on microarray, primary screen, stem cell growth factor project, biochemical, small-molecule microarray, fluorescence 635/667 (AID 1064); conditions: higher = more signal;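 note: measures binding of the biotinylated anti-FSTL3 antibody to printed compounds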
# [2] = binders from COS7 lysate, DM2A8 probe, primary screen, torsin A project, cell lysate, small-molecule microarray, fluorescence 635/667 (AID 1065); conditions: higher = more signal, COS7 lysate expressing mutant human TOR1A
# [3] = binders of probe aFGF2 on microarray, primary screen, stem cell growth factor project, biochemical, small-molecule microarray, fluorescence 635/667 (AID 1067); conditions: higher = more signal;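 note: measures binding of biotinylated aFGF2 protein to printed compounds on slides; z-score merges feature fluorescence and signal-to-noise across triplicate slides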
# [4] = binders of probe aFGF10 on microarray, primary screen, stem cell growth factor project, biochemical, small-molecule microarray, fluorescence 635/667 (AID 1071); conditions: higher = more signal;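 note: score merges 667 nm spot intensity and signal to noise from triplicate slides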
# [5] = target: Neurogenic locus notch homolog protein 2 (Homo sapiens) (UniProt Q04721); test: Notch2 binders on small-molecule microarrays, primary screen, biochemical, small-molecule microarray, 635 nm fluorescence, stem cell growth factors (AID 1073); conditions: Notch2 binding, higher = more signal
# [6] = target: Pro-neuregulin-1, membrane-bound isoform (Homo sapiens) (UniProt Q02297); test: NRG1 binders on small-molecule microarrays, primary screen, psychiatric disease protein project, biochemical, small-molecule microarray, fluorescence 635/667 (AID 1075); conditions: NRG1 binding, 635 nm fluorescence, higher = more signal;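 note: score combines 667 nm spot fluorescence with signal to noise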
# [7] = test system: Neuregulin-1 EGF-like domain; test: binders of neuregulin-1 EGF-like domain, primary screen, biochemical, small-molecule microarray, 635 nm fluorescence (AID 1081); conditions: small-molecule microarray binding, higher = more signal;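 note: binding of the protein to compounds printed on small-molecule microarray slides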
# [8] = FRG1 promoter luciferase signal modulators, primary screen, FRG1 inhibition for FSHD, cell-based, C2C12 myotubes, firefly/Renilla luciferase, luminescence (AID 1084); conditions: higher = more signal, called active from +8 up or from −8 down
# [9] = binders of probe aFST on microarray, primary screen, stem cell growth factor project, biochemical, small-molecule microarray, fluorescence 635/667 (AID 1086); conditions: higher = more signal;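 note: score merges 667 nm fluorescence with signal-to-noise of each printed compound spot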
# [10] = binders of probe aHhip on microarray, primary screen, stem cell growth factor project, biochemical, small-molecule microarray, fluorescence 635/667 (AID 1087); conditions: higher = more signal;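 note: score merges spot fluorescence at 667nm with spot signal to noise ratio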
# [11] = test system: PRMT1 (protein arginine N-methyltransferase 1); test: PRMT1 binders on small-molecule microarrays, primary screen, biochemical, small-molecule microarray, 635 nm fluorescence (AID 1088); conditions: small-molecule microarray binding, higher = more signal;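 note: binding of Prmt1 protein to compounds spotted on small-molecule microarray slides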
# [12] = yeast growth modulation, basal conditions, primary screen, YJM789 clinical isolate, OD600, 24 h (AID 1089);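 note: growth of clinical yeast isolate S. cerevisiae YJM 789 seeded 1000 cells per well; test concentration not given here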; conditions: S. cerevisiae YJM789 growth, higher = more signal, called active from +8 up or from −8 down
# [13] = fission yeast growth modulation, primary screen, strain 972, OD600, 24 h, no modulator (AID 1090);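 note: basal condition with compound alone and no growth modifier present; test concentration not given here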; conditions: S. pombe 972 growth, higher = more signal, called active from +8 up or from −8 down
# [14] = S. cerevisiae growth modulation with rapamycin, primary screen, strain BY4716, OD600, 96 h (AID 1091); conditions: higher = more signal, called active from +8 up or from −8 down; note: test concentration not given here
# [15] = target: Torsin-1A-interacting protein 2 (Homo sapiens) (UniProt Q8NFQ8); test: LULL1 binders on small-molecule microarray, primary screen, cell lysate, human LULL1 lysate, 635/667 nm fluorescence (AID 1092); conditions: hLULL1 lysate binding, 635 nm fluorescence, higher = more signal;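 note: probe is lysate of COS7 cells overexpressing human LULL1; score merges per-feature 667 nm fluorescence with signal-to-noise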
# [16] = E. coli growth modulation, two-sided OD650, primary screen, E. coli filamentation project, strain DRC41, 24 h (AID 1093); conditions: OD650, 24 h, higher = more signal, called active from +8 up or from −8 down;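 note: MC1000 strain lacking acrAB efflux and sulA so SOS filamentation is blocked; test concentration not given here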
# [17] = small-molecule microarray binders of probe aLefty2, primary screen, biochemical, biotinylated probe, 635/667 nm fluorescence (AID 1094); conditions: higher = more signal;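 note: score merges spot fluorescence near 667 nm with spot signal-to-noise ratio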
# [18] = test system: Noggin (protein binding on small-molecule microarray); test: Noggin binders on small-molecule microarray, primary screen, biochemical, 635/667 nm fluorescence (AID 1095); conditions: 635 nm fluorescence, higher = more signal;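 note: score merges 667 nm feature fluorescence with signal to noise over triplicate slides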
# [19] = target: Neurogenic locus notch homolog protein 3 (Homo sapiens) (UniProt Q9UM47); test: NOTCH3 binders on small-molecule microarray, primary screen, biochemical, 635/667 nm fluorescence (AID 1096); conditions: NOTCH3 binding, 635 nm fluorescence, higher = more signal
# [20] = small-molecule microarray binders of probe aEGFR, primary screen, biochemical, biotinylated probe, 635/667 nm fluorescence (AID 1097); conditions: higher = more signal;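 note: probe is a biotinylated anti-EGFR antibody binding compounds printed on slides; score combines fluorescence near 667 nm and signal to noise of each spot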
# Chain of Neurogenic locus notch homolog protein 3 (Homo sapiens) (Q9UM47 whole entry, looked up): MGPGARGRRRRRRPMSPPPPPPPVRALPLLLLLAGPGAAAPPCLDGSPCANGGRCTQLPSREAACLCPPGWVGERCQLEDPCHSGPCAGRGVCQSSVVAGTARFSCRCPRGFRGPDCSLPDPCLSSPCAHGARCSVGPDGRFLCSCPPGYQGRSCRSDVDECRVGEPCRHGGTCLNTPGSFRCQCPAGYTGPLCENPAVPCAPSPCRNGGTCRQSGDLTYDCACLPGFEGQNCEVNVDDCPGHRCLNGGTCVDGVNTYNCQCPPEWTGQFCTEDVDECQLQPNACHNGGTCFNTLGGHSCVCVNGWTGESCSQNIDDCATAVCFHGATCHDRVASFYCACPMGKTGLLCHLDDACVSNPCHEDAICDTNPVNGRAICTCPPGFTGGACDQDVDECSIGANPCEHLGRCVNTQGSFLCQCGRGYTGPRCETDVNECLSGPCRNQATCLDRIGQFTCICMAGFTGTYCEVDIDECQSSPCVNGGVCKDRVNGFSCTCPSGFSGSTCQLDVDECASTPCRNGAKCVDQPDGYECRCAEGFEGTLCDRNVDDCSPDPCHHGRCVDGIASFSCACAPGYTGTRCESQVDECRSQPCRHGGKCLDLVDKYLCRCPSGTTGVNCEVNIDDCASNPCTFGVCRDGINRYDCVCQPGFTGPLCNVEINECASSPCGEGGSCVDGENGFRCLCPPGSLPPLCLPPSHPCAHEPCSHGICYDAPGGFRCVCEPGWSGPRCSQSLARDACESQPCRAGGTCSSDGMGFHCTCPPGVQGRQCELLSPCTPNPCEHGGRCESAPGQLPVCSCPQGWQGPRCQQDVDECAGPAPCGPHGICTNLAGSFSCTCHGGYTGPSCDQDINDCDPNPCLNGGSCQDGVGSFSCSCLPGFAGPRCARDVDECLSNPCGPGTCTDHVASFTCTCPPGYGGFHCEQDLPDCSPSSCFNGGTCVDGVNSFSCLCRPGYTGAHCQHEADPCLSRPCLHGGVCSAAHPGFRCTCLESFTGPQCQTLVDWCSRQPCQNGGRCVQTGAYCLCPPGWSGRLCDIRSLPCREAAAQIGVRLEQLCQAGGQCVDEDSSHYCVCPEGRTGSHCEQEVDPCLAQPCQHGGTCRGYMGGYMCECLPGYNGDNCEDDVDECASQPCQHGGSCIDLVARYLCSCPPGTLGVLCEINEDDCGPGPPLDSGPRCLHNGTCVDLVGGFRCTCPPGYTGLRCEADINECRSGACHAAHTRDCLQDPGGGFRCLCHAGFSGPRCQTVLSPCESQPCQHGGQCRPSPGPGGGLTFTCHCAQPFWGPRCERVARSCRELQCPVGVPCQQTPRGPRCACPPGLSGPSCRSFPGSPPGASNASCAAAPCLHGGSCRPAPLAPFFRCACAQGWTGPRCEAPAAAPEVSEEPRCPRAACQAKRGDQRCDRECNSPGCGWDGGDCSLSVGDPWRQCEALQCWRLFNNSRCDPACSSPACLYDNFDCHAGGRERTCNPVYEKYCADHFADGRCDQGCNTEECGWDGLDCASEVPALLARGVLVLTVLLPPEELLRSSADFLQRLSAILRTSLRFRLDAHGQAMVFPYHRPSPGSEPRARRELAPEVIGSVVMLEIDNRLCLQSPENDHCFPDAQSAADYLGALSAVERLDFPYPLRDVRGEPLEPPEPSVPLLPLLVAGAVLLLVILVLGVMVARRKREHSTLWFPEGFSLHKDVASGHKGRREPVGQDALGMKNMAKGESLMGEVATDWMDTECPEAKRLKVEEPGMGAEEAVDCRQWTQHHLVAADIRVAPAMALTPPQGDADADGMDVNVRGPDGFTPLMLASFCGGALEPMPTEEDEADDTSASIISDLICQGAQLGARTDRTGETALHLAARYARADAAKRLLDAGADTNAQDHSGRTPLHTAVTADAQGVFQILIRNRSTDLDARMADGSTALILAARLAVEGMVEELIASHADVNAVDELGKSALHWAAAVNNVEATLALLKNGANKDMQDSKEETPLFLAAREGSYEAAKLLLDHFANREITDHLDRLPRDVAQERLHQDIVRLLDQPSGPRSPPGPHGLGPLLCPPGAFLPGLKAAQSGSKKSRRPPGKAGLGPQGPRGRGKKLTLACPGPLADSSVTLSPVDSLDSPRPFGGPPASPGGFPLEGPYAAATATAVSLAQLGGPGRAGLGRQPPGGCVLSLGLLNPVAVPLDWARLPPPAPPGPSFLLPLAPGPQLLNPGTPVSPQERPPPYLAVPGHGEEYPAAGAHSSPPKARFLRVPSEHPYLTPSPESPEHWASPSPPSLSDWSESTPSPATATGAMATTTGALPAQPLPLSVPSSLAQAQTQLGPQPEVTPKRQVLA
# Chain of Pro-neuregulin-1, membrane-bound isoform (Homo sapiens) (Q02297 whole entry, looked up, the tested form may be a part, canonical isoform): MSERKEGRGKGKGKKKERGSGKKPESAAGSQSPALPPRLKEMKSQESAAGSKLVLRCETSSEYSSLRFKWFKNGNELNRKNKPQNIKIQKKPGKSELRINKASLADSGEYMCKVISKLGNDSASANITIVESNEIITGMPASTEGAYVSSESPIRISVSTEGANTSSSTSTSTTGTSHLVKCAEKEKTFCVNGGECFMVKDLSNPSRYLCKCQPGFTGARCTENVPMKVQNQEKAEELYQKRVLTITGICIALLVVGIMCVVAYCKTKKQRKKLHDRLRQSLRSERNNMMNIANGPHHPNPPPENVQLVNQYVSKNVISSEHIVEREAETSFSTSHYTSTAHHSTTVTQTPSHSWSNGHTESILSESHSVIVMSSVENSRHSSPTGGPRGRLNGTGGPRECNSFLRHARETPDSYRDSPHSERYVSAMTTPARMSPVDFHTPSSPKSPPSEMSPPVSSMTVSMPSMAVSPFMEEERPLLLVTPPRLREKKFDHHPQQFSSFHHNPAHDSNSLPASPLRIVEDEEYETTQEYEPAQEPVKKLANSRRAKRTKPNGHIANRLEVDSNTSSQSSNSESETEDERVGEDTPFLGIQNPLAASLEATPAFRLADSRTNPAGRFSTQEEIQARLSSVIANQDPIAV
# Chain of Torsin-1A-interacting protein 2 (Homo sapiens) (Q8NFQ8 whole entry, looked up): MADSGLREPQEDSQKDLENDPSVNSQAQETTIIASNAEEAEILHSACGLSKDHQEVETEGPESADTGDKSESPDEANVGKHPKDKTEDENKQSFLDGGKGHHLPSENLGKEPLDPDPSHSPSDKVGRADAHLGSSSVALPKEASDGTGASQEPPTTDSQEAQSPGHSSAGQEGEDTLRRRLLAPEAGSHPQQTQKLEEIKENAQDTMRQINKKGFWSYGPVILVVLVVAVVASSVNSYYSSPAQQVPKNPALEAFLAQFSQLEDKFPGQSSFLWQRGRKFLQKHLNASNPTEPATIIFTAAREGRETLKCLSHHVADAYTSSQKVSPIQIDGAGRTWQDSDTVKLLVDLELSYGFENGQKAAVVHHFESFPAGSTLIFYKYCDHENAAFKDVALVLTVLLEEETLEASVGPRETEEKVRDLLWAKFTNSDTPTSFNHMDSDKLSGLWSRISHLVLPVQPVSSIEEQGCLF
structure (smiles),measurement,setting,value
COc1ccc(O[C@H]2C=C[C@@H](C#Cc3ccccc3)O[C@@H]2CO)cc1,composite z-score,[1],-0.213
same,composite z-score,[2],0.0018
same,composite z-score,[3],-0.0206
same,composite z-score,[4],0.457
same,composite z-score,[5],0.339
same,composite z-score,[6],0.658
same,composite z-score,[7],0.644
same,z-score,[8],-1.37 (inactive)
same,composite z-score,[9],0.137
same,composite z-score,[10],-0.236
same,composite z-score,[11],0.718
same,z-score,[12],-0.315 (inactive)
same,z-score,[13],-20.4 (active)
same,z-score,[14],-0.731 (inactive)
same,composite z-score,[15],1.88
same,z-score,[16],1.3 (inactive)
same,composite z-score,[17],-0.248
same,composite z-score,[18],1.15
same,composite z-score,[19],0.402
same,composite z-score,[20],-0.125
CCOC(=O)[C@H](Cc1ccccc1)NC(=O)CCC1CC(OC(=O)NCc2cccc3ccccc23)CC2(CCCC(COC(=O)NCc3ccc4c(c3)OCO4)O2)O1 (stereo not given in full),composite z-score,[1],-0.341
same,composite z-score,[2],-0.261
same,composite z-score,[3],-0.0391
same,composite z-score,[4],0.694
same,composite z-score,[5],0.305
same,composite z-score,[6],0.188
same,composite z-score,[7],1.07
same,z-score,[8],1.4 (inactive)
same,composite z-score,[9],0.0918
same,composite z-score,[10],-0.134
same,composite z-score,[11],-0.0058
same,z-score,[12],0.549 (inactive)
same,z-score,[13],-0.02 (inactive)
same,z-score,[14],0.743 (inactive)
same,composite z-score,[15],1.8
same,z-score,[16],0.951 (inactive)
same,composite z-score,[17],-0.139
same,composite z-score,[18],0.453
same,composite z-score,[19],0.227
same,composite z-score,[20],0.104
COC(=O)[C@H](C)NC(=O)CCC1CC(OC(=O)NCc2ccc3c(c2)OCO3)CC2(CCCC(COC(=O)NCCCN3CCCC3=O)O2)O1 (stereo not given in full),composite z-score,[1],-0.869
same,composite z-score,[2],0.62
same,composite z-score,[3],-0.0397
same,composite z-score,[4],0.469
same,composite z-score,[5],0.829
same,composite z-score,[6],0.357
same,composite z-score,[7],1.04
same,z-score,[8],-0.787 (inactive)
same,composite z-score,[9],1.3
same,composite z-score,[10],0.0373
same,composite z-score,[11],1.45
same,z-score,[12],0.395 (inactive)
same,z-score,[13],0.642 (inactive)
same,z-score,[14],0.502 (inactive)
same,composite z-score,[15],0.908
same,z-score,[16],-0.223 (inactive)
same,composite z-score,[17],-0.155
same,composite z-score,[18],0.424
same,composite z-score,[19],1.1
same,composite z-score,[20],-0.0128
COc1ccc(COC(=O)NN=C2C[C@@H](O)[C@@H](O)[C@@H]3[C@@H]4C(=O)N(Cc5ccccc5)C(=O)[C@@H]4CC[C@@H]23)cc1,composite z-score,[1],-0.512
same,composite z-score,[2],-0.0209
same,composite z-score,[3],-0.0286
same,composite z-score,[4],0.291
same,composite z-score,[5],0.383
same,composite z-score,[6],-0.271
same,composite z-score,[7],-0.214
same,z-score,[8],0.364 (inactive)
same,composite z-score,[9],0.268
same,composite z-score,[10],0.0183
same,composite z-score,[11],0.166
same,z-score,[12],0.712 (inactive)
same,z-score,[13],0.304 (inactive)
same,z-score,[14],-0.0766 (inactive)
same,composite z-score,[15],0.105
same,z-score,[16],0.555 (inactive)
same,composite z-score,[17],-0.0873
same,composite z-score,[18],0.123
same,composite z-score,[19],0.724
same,composite z-score,[20],-0.0868
CC(C)(C)N1C(=O)[C@H]2[C@@H]3C(=CC[C@H]2C1=O)C(=O)[C@H]1O[C@H]1[C@H]3O,composite z-score,[1],-0.293
same,composite z-score,[2],1.62
same,composite z-score,[3],-0.226
same,composite z-score,[4],0.25
same,composite z-score,[5],-0.573
same,composite z-score,[6],-0.261
same,composite z-score,[7],0.17
same,z-score,[8],9.15 (active)
same,composite z-score,[9],-0.546
same,composite z-score,[10],0.0024
same,composite z-score,[11],0.34
same,z-score,[12],-2.18 (inactive)
same,z-score,[13],-4.57 (inactive)
same,z-score,[14],-1.63 (inactive)
same,composite z-score,[15],-0.758
same,z-score,[16],-2 (inactive)
same,composite z-score,[17],-0.338
same,composite z-score,[18],-0.0454
same,composite z-score,[19],-0.615
same,composite z-score,[20],-0.152
